From PubChem BioAssay come the findings set out here.

The structures appear in SMILES notation. Activity calls are given as the source filed them. No stated cut-off is given here; in the data, active means inhibition above about 33%; inactive means the rest.

The assay can be described thus: VP16 transactivation reporter inhibitors, counter-screen for LRH-1 inverse agonist project, cell-based, luminescence, high throughput (AID 651615). The settings on record: Gal4-VP16 luciferase reporter cells, at 3.6 µM, hits give high values.
The inhibition is the change of the read-out against control, counted positive when it falls. In the case of `COc1cc(N)c2ncccc2c1Cl`, the inhibition was 10.7% (inactive).

As for `C/C(=N/N1CCN(Cc2cccc3ccccc23)CC1)c1cccnc1`, the inhibition is -2.08% (inactive).

For the compound `Cc1nn(CC(=O)NCCC2=CCCCC2)c(C)c1[N+](=O)[O-]`, the inhibition is -0.8% (inactive).

Turning to `CCOc1ccc(CCNC(=O)COC(=O)c2cc([N+](=O)[O-])ccc2N2CCOCC2)cc1OCC`, the inhibition is -11.1% (inactive).

In the case of `O=C(CSc1nnc(Cc2cccs2)n1Cc1ccco1)Nc1ccc(Cl)cc1Cl`, the inhibition was 19.1% (inactive).

For `O=C(c1cc(-c2ccco2)nc2ccccc12)N(Cc1nnc(-c2ccc(Cl)cc2)o1)C1CC1`, the inhibition was -2.77% (inactive).

For `COc1ccc(NC(=O)COc2ccc(N(C)S(=O)(=O)c3ccc(Cl)cc3)cc2)cc1OC`, the inhibition was 51.1% (active).

On to `CC(O)(c1cccnc1)c1nc(-c2cccc(C#N)c2)cs1` (stereo not given), for which the inhibition was 7.33% (inactive).

In the case of `C=CC(=O)Nc1cccc(Oc2ncnc3[nH]cc(-c4cnc5ccccc5c4)c23)c1`, the inhibition was 18.2% (inactive).

As to `COc1ccc(C2=CC(=O)CC(C)(C)C2)cc1OC`, the inhibition was 11.7% (inactive).

For `O=C(CSc1nnc(CNC(=O)c2c(F)cccc2F)o1)Nc1ccc2c(c1)OCCO2`, the inhibition is -8.58% (inactive).

For `O=C(CSc1n[nH]c(-c2ccccc2)n1)Nc1ccc(N2CCOCC2)cc1`, the inhibition is -15.3% (inactive).

Regarding `COc1ccc2nc(N3CCC(O)CC3)c(C#N)cc2c1`, the inhibition is -30.6% (inactive).

For `Cc1ccc(S(=O)(=O)NCc2ccncc2)cc1`, the inhibition was 48.7% (active).

With `COc1ccc(NC(=O)CSC2=NCCN2)cc1`, the inhibition was -3.5% (inactive).

For the compound `O=[N+]([O-])c1ccc(N2CCCC2)nc1N1CCCC1`, the inhibition was -3.67% (inactive).

On to `CO/N=C\C(=N\Nc1ccc(OC)cc1)C(=O)c1ccccc1`, for which the inhibition was 5.9% (inactive).

For the compound `O=C(N/N=C/c1cc2c3c(c1O)CCCN3CCC2)c1ccccc1O`, the inhibition was 70.4% (active).

As for `S=C(Nc1cccnc1)Nc1cccc2cnccc12`, the inhibition is 17% (inactive).

In the case of `CCCc1cc(=O)oc2cc(OCC(=O)NC3CC(C)(C)NC(C)(C)C3)ccc12`, the inhibition was 2.6% (inactive).

Regarding `CCOc1ccc(NC(=O)COC(=O)COc2cccc3c2OC(C)(C)C3)cc1`, the inhibition is -1.47% (inactive).

In the case of `Cc1ccc(-c2csc(NC(=O)c3ccc([N+](=O)[O-])o3)n2)cc1`, the inhibition was -19.4% (inactive).

For the compound `COc1cc2c(cc1OC)-c1c(OC)c(OC)cc3ccnc(c13)C2=O`, the inhibition is 25.4% (inactive).

Consider `C/C(=N\NC(N)=S)C1(C)CCCCC1`, for which the inhibition is 29.4% (inactive).

Consider `COc1ccc(-c2sc(C(=O)c3ccc(Cl)cc3Cl)cc2CC(=O)O)cc1`, for which the inhibition is -5.16% (inactive).

For the compound `COc1cc(-c2cc(C(=O)Nc3ccncc3)c3ccccc3n2)cc(OC)c1OC`, the inhibition is -10.9% (inactive).

Take `COc1ccc2c(c1)/C(=C/c1cc(OC)c(OC)c(OC)c1)C(=O)N2`: the inhibition was 41.6% (active).

With `CCOC(=O)CCCc1ccc(/C(C)=N/NC(N)=S)cc1`, the inhibition is 26.4% (inactive).

On to `O=C(NCc1cccc(C(F)(F)F)c1)c1cccc(Cl)c1Cl`, for which the inhibition is 11.8% (inactive).

Consider `CCOc1ccccc1C(=O)Nc1cc2c(cc1N1CCCC1)n(CC)c(=O)n2CC`, for which the inhibition is 49.6% (active).

For `Cc1nn(Cc2ccc(Cl)cc2)c(C)c1NC(=O)c1ccc([N+](=O)[O-])cc1`, the inhibition was -3.45% (inactive).

Take `CCOc1ccc(NC(=O)Cn2nc(-c3ccccc3Cl)n(CC)c2=S)cc1`: the inhibition is 2.74% (inactive).

On to `Cc1ccc(-c2nn3c(C)nnc3s2)cc1NC(=O)c1cccs1`, for which the inhibition was -15.2% (inactive).

For `S=C(NCCc1ccccc1)Nc1cccc2cnccc12`, the inhibition was 42.3% (active).

Turning to `O=C(CC1C(=O)NCCN1C(=S)Nc1ccccc1)Nc1ccc2c(c1)OCCO2` (stereo not given), the inhibition is -25.2% (inactive).

`CC(=NNC(=S)N1CCN(c2ccccn2)CC1)c1nccs1`: the inhibition is 44.3% (active).

For the compound `O=[N+]([O-])c1ccc(N2CCN(S(=O)(=O)c3ccccc3)CC2)cc1NCc1cccnc1`, the inhibition is 14.6% (inactive).

For `CC(=O)Nc1cc(-c2cccc(F)c2)cn2c(-c3ccc(S(C)(=O)=O)cc3)cnc12`, the inhibition is -14.3% (inactive).

Regarding `CCCc1cc(=O)oc2cc(OCC(=O)NCCc3ccc(S(N)(=O)=O)cc3)ccc12`, the inhibition is 4.44% (inactive).

With `COc1ccc(NC(=O)CSc2nc(O)cc(=O)n2-c2ccccc2OC)cc1`, the inhibition was 2.37% (inactive).
